Values joined by “and” are separate entries in the source; they are usually repeats but may differ in a detail not shown here. Equal values may be shown once. In all, about 260,000 compounds went through this assay and about 1,500 (0.58%) were called active. Inconclusive results (about 5%) are left out.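 How the source made its calls: active means inhibition above a set limit at one or more doses, reproduced on every date tested; inconclusive means results disagree between test dates, or hit never tested in dose response; inactive means the rest.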 Not all results are given here. Results with a measured potency or affinity are listed apart.
These molecules were tested against Virion infectivity factor (Human immunodeficiency virus type 1 group M subtype B (isolate BH10)) + Virion infectivity factor (Human immunodeficiency virus type 1 group M subtype B (isolate BRU/LAI)) + Virion infectivity factor (Human immunodeficiency virus type 1 group M subtype B (isolate PCV12)) + Virion infectivity factor (Human immunodeficiency virus type 1 group M subtype B (isolate HXB2)) + DNA dC->dU-editing enzyme APOBEC-3G (Homo sapiens) (UniProt P69720+P69721+P69722+P69723+Q9HC16) (assay: inhibitors of Vif binding to APOBEC3G peptide, primary screen, biochemical, TR-FRET, GST-Vif 1-94, biotin-A3G peptide, dose response retest (AID 1117319;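 further: Vif residues 1-94 fused to GST binding biotinylated APOBEC3G peptide 110-148; 0% = full assay without inhibitor and 100% = GST in place of GST-Vif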)). Conditions: active compounds read high.

inhibition, inactive:
COc1ccc(Br)cc1/C=N/NC(=O)c1cccnc1 4.05%, CCC(C(=O)O)N1C(=O)/C(=C/C(C)=C/c2ccccc2)SC1=S (stereo not given) -2.68%, O=C(O)C(Cc1ccccc1)N1C(=O)/C(=C/c2cccs2)SC1=S (stereo not given) 24.3%, O=C(O)CCN1C(=O)/C(=C/c2ccc(-c3nc4ccccc4s3)o2)SC1=S 1.36%, O=C(O)C(Cc1ccccc1)N1C(=O)/C(=C/c2ccccc2)SC1=S (stereo not given) -5.34%, O=C(O)CCN1C(=O)/C(=C\c2ccc(-c3nc4ccccc4s3)o2)SC1=S 32.3%, O=C(O)CN1C(=O)/C(=C/C=C/c2ccccc2)SC1=S 5.16%, CCOc1cc(C2NC(=O)NC(C)=C2C(=O)OCc2ccccc2)ccc1O (stereo not given) 0.18%, CCOC(=O)N1CCN(Cc2nc3c(c(=O)[nH]c(=O)n3C)n2Cc2ccccc2C)CC1 23.6%, O=C(CNC(=O)c1ccccc1)Nc1ccsc1C(=O)O -11.3%, COc1ccc(Cc2noc(CN3CCNC(=O)CC3)n2)cc1OC 3.31%, O=c1c2nnn(Cc3ccccc3)c2ncn1C/C=C/c1ccccc1 -0.52%, CC(=O)c1ccc2c3c(ccc([N+](=O)[O-])c13)CC2 -4.85%, Nc1ccc2c3c(ccc([N+](=O)[O-])c13)CC2 -1.18%, Cc1nnc(SCCn2c(N3CCCCC3)nc3c2c(=O)[nH]c(=O)n3C)s1 0.62%, COc1ccccc1CNC(=O)CCn1c(=O)oc2ccccc21 0.68%, CCOc1ccccc1CNC(=O)Cn1c(=O)oc2ccccc21 72.4%, O=C(Nc1ccccc1N1CCOCC1)c1ccc2c(c1)OCCO2 -3.74%, CC(OC(=O)/C=C/c1ccc2ccccc2n1)C(=O)N(C)c1ccccc1 (stereo not given) 1.44%, Cc1ccc(Cn2nnnc2CN2CCC(O)(c3ccccc3F)CC2)cc1 20%, CCCCCCCCCCCCC(=O)CCCCC(=O)O -6.1%, CCCCCCCCS(=O)CCC(=O)O (stereo not given) 11.3%, O=C1CC(N2CCN(c3ccc(C(=O)c4ccc(F)cc4)cc3)CC2)C(=O)N1 (stereo not given) 28.2%, CC(C)(C)NC(=O)c1sccc1C(=O)O 9.39%, Cc1ccc(C)n1-c1ccsc1C(=O)CC#N 22.9%, O=C(CNC(=O)c1cccc(Cl)c1)NCCCSc1ccccc1 -1.26%, Nc1nc(N)c2cc(Sc3ccc(Cl)cc3)ccc2n1 -22.4%, Cc1cc(-c2ccco2)n(CC(=O)O)n1 5.45%, Cc1cc(-c2ccccc2)n(-c2ccccc2)n1 3.24%, COc1ccc(NC(=S)NCCc2ccccc2)c(OC)c1 18.1%, COc1ccc(NC(=S)NCCc2c[nH]c3ccccc23)c(OC)c1 20.9%, COc1cc(OC)cc(C(=O)N2CCCC(c3nc(-c4ccc(C)o4)no3)C2)c1 (stereo not given) 32.4%, COc1cccc(CN2CC(C(=O)N(C)CCCC3CCCC3)CCC2=O)c1 (stereo not given) -1.28%, Cc1ccc2[nH]c(=O)c(C(c3nnnn3C3CCCC3)N3CCCc4ccccc43)cc2c1 (stereo not given) 16.5%, CCC(C)(C)n1nnnc1C(c1cc2cc(OC)ccc2[nH]c1=O)N1CCc2ccccc21 (stereo not given) 3.72% and -1.49%, O=c1cc(CSc2nnc(Nc3ccccc3F)s2)nc2sccn12 -10.7%, COc1cc(C(=O)NCC(c2ccco2)N2CCCC2)ccc1OCc1ccccc1 (stereo not given) 3.67%, COc1ccccc1C(CNC(=O)c1ccc(OCc2c(C)noc2C)cc1)N1CCCC1 (stereo not given) 7.05%, Cc1ccc(NC(=O)COC(=O)CN2CCSC2=O)cc1Cl 7.83%, Cc1ccc(/C=C2/CNC/C(=C/c3ccc(C)cc3)C2=O)cc1 4.14%, Cc1ccc(/C=N/N=C/c2ccc(C)cc2)cc1 1.03%, Cc1nc2ccccc2n1CCN1CCOCC1 -1%, COC(=O)c1nn(-c2ccc(Oc3ccccc3)cc2)c(=O)cc1O 2.63%, Nc1ccc(S(=O)(=O)N2CCOCCOCCOCCOCCOCC2)cc1 1.81%, C=C(C)C(=O)OCC(=O)NCc1ccccc1 -3.45%, Oc1ccccc1/C=N/NC1=NCCCCC1 -2.42%, Oc1ccc(/C=N/NC2=NCCCCC2)cc1 27.5%, O=C(O)c1cccc(S(=O)(=O)Nc2cccc(S(=O)(=O)N3CCCCCC3)c2)c1 4%, Cc1cccc(N(Cc2ccccc2F)S(C)(=O)=O)c1 22.4%, c1coc(C2=Nc3cccc4cccc(c34)N2)c1 8.06%, CC(C)C1=Nc2cccc3cccc(c23)N1 -3.35%, COc1ccc(C2=Nc3cccc4cccc(c34)N2)cc1 -2.87%, Fc1ccc(C2=Nc3cccc4cccc(c34)N2)cc1 -0.82%, CC(=C\c1ccccc1)/C=C1/SC(=S)N(CCC(=O)O)C1=O -2.12%, CC(=C\c1ccccc1)/C=C1/SC(=O)N(CCCC(=O)Nc2ccc(C(=O)O)cc2)C1=O 0.71%, CC(=C\c1ccccc1)/C=C1/SC(=S)N(CCCC(=O)O)C1=O 2.05%, CC(=O)c1ccc(NC(=O)CCCN2C(=O)/C(=C/C(C)=C/c3ccccc3)SC2=S)cc1 4.61%, CC1=C(C(=O)N(C)C)C(c2cccs2)NC(=O)N1 (stereo not given) 4.4%, O=C(CS(=O)(=O)c1ccc(F)cc1)N1CCN(c2ccccc2)CC1 -1.09%, Cc1ccc(Nc2ccccc2)cc1 6.07%, c1ccc(Nc2ccccc2)cc1 -0.33%, Cc1cc(NC(=O)CSc2nnc(C)n2-c2ccccc2)no1 1.46%, COC(=O)[C@@H](NC(=O)O[C@H]1C(=O)c2ccc(OC)cc2O[C@@H]1c1ccc2c(c1)OCO2)C(C)C 12.9%, COc1ccc2c(c1)O[C@H](c1ccc3c(c1)OCO3)[C@@H](OC(=O)N[C@H]1CCCc3ccccc31)C2=O 4.66%, CC(OC(=O)CCc1nc2ccccc2[nH]c1=O)C(=O)c1ccccc1 (stereo not given) 6.75%, CC1Cc2ccccc2N1Cc1nc2cc(Cl)ccc2c(=O)[nH]1 (stereo not given) 7.91%, COC(=O)c1ccc2c(=O)[nH]c(CN3c4ccccc4CC3C)nc2c1 (stereo not given) 8.14%, O=C(Cn1cnc2ccccc21)NCCCN1CCOCC1 -5.55%, O=C(NNS(=O)(=O)c1ccccc1[N+](=O)[O-])c1ccc(F)cc1 -0.91%, O=C1NC(=O)/C(=C/c2ccc(N3CCOCC3)o2)N1 12.2%, O=C1NC(=O)/C(=C\c2ccc(Sc3ccc(Cl)cc3)o2)N1 21.1%, Cc1nnc(SCC(=O)NNC(=O)c2ccco2)n1-c1ccccc1 6.15%, Cc1cccc(N2CC(C(=O)Nc3ccccc3N3CCOCC3)CC2=O)c1C (stereo not given) -2.77%, CCCCn1c(SCC(=O)Nc2cc(C)on2)nnc1-c1cccnc1 -3.02%, CCn1c(SCC(=O)Nc2cc(C)on2)nnc1-c1ccccc1 -1.57%, CCc1nc(SCC(=O)c2ccccc2)c2c(=O)n(C)c(=O)n(C)c2n1 -11.9%, CC1(c2ccc([N+](=O)[O-])cc2)NC(=O)N(CC(=O)Nc2cccnc2Cl)C1=O (stereo not given) -4.51%, CC1=CC(C)(C)N2C(=O)C3(C(C#N)=C(N)Oc4cc(O)ccc43)c3cccc1c32 (stereo not given) 4.05%, COc1cc(N=C2C(=O)N3c4c(cccc42)C(C)=CC3(C)C)cc(OC)c1 -3.94%, CN(C)c1oc(-c2ccco2)nc1S(=O)(=O)c1ccc(Br)cc1 10.3%, Cc1cc(NC(=O)c2coc(=O)c(Br)c2)ccc1C(C)C 10.6%, COc1ccccc1NC(=O)c1coc(=O)c(Br)c1 13.2%, O=C(NCCc1ccc(F)cc1)c1coc(=O)c(Br)c1 -6.83%, O=C(Nc1ccc(Br)cn1)c1cccc(C(=O)Nc2ccc(Br)cn2)c1 -16%, CC(C)CNC(=O)c1coc(=O)c(Br)c1 12.1%, O=C(Nc1ccc(Br)cn1)c1ccc2ccccc2c1 -12.4%, CCCN(CC(=O)Nc1ccccc1OC)C(=O)c1ccc2[nH]c3c(c2c1)CC(C)CC3 (stereo not given) 2.48%, C[C@@H]1NC(=O)[C@H](CC(N)=O)NC(=O)c2cc([N+](=O)[O-])cc(I)c2OCC[C@@H](C(=O)NC(CC(=O)O)C(N)=O)NC1=O (stereo not given in full) 10.6%, Cc1csc(SC(C)C(=O)Nc2ccccc2C)n1 (stereo not given) -12.6%, Cc1ccc(C2=NC(C)(C)N=C2SCC(=O)Nc2ccc(Cl)cc2)cc1 2.26%, O=C(NC(=S)Nc1cc(-c2nc3ccccc3[nH]2)ccc1Cl)c1ccc2c(c1)OCO2 6.14%, C[C@H]1CN([C@@H](C)CO)C(=O)CCCn2nncc2CO[C@@H]1CN(C)Cc1ccc(Cl)c(Cl)c1 -0.91%, CCN(CC)c1ccc(/C=N/NS(=O)(=O)c2ccc(CNC(C)=O)cc2)cc1 -3.65%, COc1cccc(OCc2cc(/C=N/NC(=O)c3ccn[nH]3)ccc2OC)c1 0.65%, COC(=O)C1=C(N)N(c2ccc(F)cc2)C2=C(C(=O)CCC2)C1c1ccc2c(c1)OCO2 (stereo not given) -32.1%

— PubChem BioAssay AID1117319 (Southern Research Institute, 2015)
